From PubChem BioAssay (NCI)
The panel holds about 83,000 compounds, 20% with a hit somewhere; the sample as a whole holds those more often.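 Method: cells in 96-well plates; compound added at one concentration; 48 h incubation; percent growth measured; values under 10 scored active.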 The source made the active and inactive calls.

What was measured:
Assay in all cases: NCI-60 one-dose screen, 48 h (100 = growth as untreated, 0 = no growth, -100 = all killed)
Conditions in all cases: 10 µM unless noted
DU-145 prostate = tested on: DU-145 prostate
K-562 leukemia = tested on: K-562 leukemia
MALME-3M melanoma = tested on: MALME-3M melanoma
MDA-MB-231 breast = tested on: MDA-MB-231 breast
RXF 393 renal = tested on: RXF 393 renal
SF-268 CNS = tested on: SF-268 CNS
SF-295 CNS = tested on: SF-295 CNS
SF-539 CNS = tested on: SF-539 CNS
UACC-257 melanoma = tested on: UACC-257 melanoma
M14 melanoma = tested on: M14 melanoma
HCT-15 colon = tested on: HCT-15 colon
HT29 colon = tested on: HT29 colon
SNB-75 CNS = tested on: SNB-75 CNS
SNB-19 CNS = tested on: SNB-19 CNS
U251 CNS = tested on: U251 CNS
PC-3 prostate = tested on: PC-3 prostate
SK-MEL-5 melanoma = tested on: SK-MEL-5 melanoma
UACC-62 melanoma = tested on: UACC-62 melanoma
LOX IMVI melanoma = tested on: LOX IMVI melanoma
SK-MEL-28 melanoma = tested on: SK-MEL-28 melanoma

Measured: growth

O=C(O)CCCN1C(=O)CSC1=S
inactive: DU-145 prostate 107% | K-562 leukemia 103% | MALME-3M melanoma 102% | MDA-MB-231 breast 107% | RXF 393 renal 107% | SF-268 CNS 93.9% | SF-295 CNS 106% | SF-539 CNS 102% | UACC-257 melanoma 95.9% | M14 melanoma 93.3% | HCT-15 colon 94.3% | HT29 colon 108% | SNB-75 CNS 85.6% | SNB-19 CNS 102% | U251 CNS 108% | PC-3 prostate 95.3% | SK-MEL-5 melanoma 101% | UACC-62 melanoma 96.2% | LOX IMVI melanoma 94.7% | SK-MEL-28 melanoma 105%

O=C1CC2C=CCN2C=C1NC(=O)c1ccccc1 (stereo not given)
inactive: DU-145 prostate 103% | K-562 leukemia 92.7% | MALME-3M melanoma 93.9% | MDA-MB-231 breast 112% | RXF 393 renal 105% | SF-268 CNS 98.7% | SF-295 CNS 98% | SF-539 CNS 107% | UACC-257 melanoma 99.8% | M14 melanoma 98.8% | HCT-15 colon 100% | HT29 colon 97.9% | SNB-75 CNS 96.8% | SNB-19 CNS 108% | U251 CNS 97.2% | PC-3 prostate 99.7% | SK-MEL-5 melanoma 100% | UACC-62 melanoma 109% | LOX IMVI melanoma 99.3% | SK-MEL-28 melanoma 103%

CCOC(=O)C#Cc1c(CC(=O)OCC)nnn1[C@H]1O[C@@H](CO)[C@@H]2OC(C)(C)O[C@@H]21
active: RXF 393 renal 3.65% | HCT-15 colon -12.8%
inactive: DU-145 prostate 94.5% | K-562 leukemia 10.3% | MALME-3M melanoma 26.6% | MDA-MB-231 breast 105% | SF-268 CNS 105% | SF-295 CNS 97.4% | SF-539 CNS 75.3% | UACC-257 melanoma 62.8% | M14 melanoma 58.3% | HT29 colon 29.2% | SNB-75 CNS 76.4% | SNB-19 CNS 97.7% | U251 CNS 96.9% | PC-3 prostate 89.4% | SK-MEL-5 melanoma 97.2% | UACC-62 melanoma 84.8% | LOX IMVI melanoma 47.3% | SK-MEL-28 melanoma 86.6%

Cc1c2ccncc2c(C)c2c1c1ccccc1n2CCCCCC(=O)O
inactive: DU-145 prostate 104% | K-562 leukemia 92.5% | MALME-3M melanoma 108% | MDA-MB-231 breast 81.2% | RXF 393 renal 93.2% | SF-268 CNS 86.6% | SF-295 CNS 95.3% | SF-539 CNS 90.2% | UACC-257 melanoma 106% | M14 melanoma 103% | HCT-15 colon 87.1% | HT29 colon 101% | SNB-75 CNS 82.8% | SNB-19 CNS 86.1% | U251 CNS 85.8% | PC-3 prostate 86.2% | SK-MEL-5 melanoma 89.8% | UACC-62 melanoma 85.2% | LOX IMVI melanoma 74.4% | SK-MEL-28 melanoma 113%

COc1ccc(S(=O)(=O)NC2c3ccccc3CC2O)cc1OC (stereo not given)
inactive: DU-145 prostate 111% | K-562 leukemia 102% | MALME-3M melanoma 110% | MDA-MB-231 breast 112% | RXF 393 renal 117% | SF-268 CNS 93.6% | SF-295 CNS 98.3% | SF-539 CNS 101% | UACC-257 melanoma 111% | M14 melanoma 99.1% | HCT-15 colon 102% | HT29 colon 107% | SNB-75 CNS 80.1% | SNB-19 CNS 98.6% | U251 CNS 102% | PC-3 prostate 97.8% | SK-MEL-5 melanoma 103% | UACC-62 melanoma 96.2% | LOX IMVI melanoma 102% | SK-MEL-28 melanoma 114%

C#CCOC(=O)C(N)CSSCC(N)C(=O)O (stereo not given)
inactive: DU-145 prostate 119% | K-562 leukemia 108% | MALME-3M melanoma 95.6% | MDA-MB-231 breast 105% | RXF 393 renal 114% | SF-268 CNS 100% | SF-295 CNS 103% | SF-539 CNS 90.8% | UACC-257 melanoma 104% | M14 melanoma 100% | HCT-15 colon 108% | HT29 colon 102% | SNB-75 CNS 76.1% | SNB-19 CNS 103% | U251 CNS 105% | PC-3 prostate 91.6% | SK-MEL-5 melanoma 105% | UACC-62 melanoma 98% | LOX IMVI melanoma 98.7% | SK-MEL-28 melanoma 96.4%

O=C(Nc1cccc(Cn2c(=O)[nH]c3ccc(Oc4ncccn4)cc3c2=O)c1)c1cccc(Cl)c1
inactive: DU-145 prostate 56.5% | K-562 leukemia 27.1% | MALME-3M melanoma 79.5% | MDA-MB-231 breast 72.6% | RXF 393 renal 81.1% | SF-268 CNS 55.6% | SF-295 CNS 45.5% | SF-539 CNS 71.3% | UACC-257 melanoma 44% | M14 melanoma 70% | HCT-15 colon 61.3% | HT29 colon 54.8% | SNB-75 CNS 82.2% | SNB-19 CNS 65.3% | U251 CNS 61.9% | PC-3 prostate 50.3% | SK-MEL-5 melanoma 11.4% | UACC-62 melanoma 52.1% | LOX IMVI melanoma 71.4% | SK-MEL-28 melanoma 78.8%
